An excerpt weighted towards active compounds, which were near 3.2% of everything screened.
Bim-Mcl-1 – disrupts Bim peptide binding to human Mcl-1. Bead-based flow cytometry, Bim peptide-Mcl-1 binding. actives 0.1% (n = 190,000). Q07820. AID 1009. inhibition, % at 10 µM; in the data active means inhibition above about 40%;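 further: 0% = no compound tracer wells and 100% = peptide blocker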
14-3-3 Bad inh – disrupts binding of bovine 14-3-3 zeta to phospho-Bad peptide; TR-FRET 14-3-3zeta/Dy647-pBad peptide displacement, 1 h; inhibition, % at 21.7 µM; actives 0.71% (n = 220,000); AID 781;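 active means inhibition above about 70%, limit read from the data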;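 further: 0% = full 14-3-3 plus peptide FRET controls and 100% = background without 14-3-3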
Mcl1 Bid PPI – Mcl-1/Bid interaction inhibition; Q07820; inhibition, % at 21.7 µM; TR-FRET Mcl-1/Bid-Dy647 peptide binding, 1536-well; AID 1021; actives 0.97% (n = 220,000);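 active means compounds that cut the binding signal by more than half at the single screening dose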;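 further: His-tagged Mcl-1 with europium anti-His antibody binding Bid BH3 peptide; 0% = Mcl-1 plus peptide wells and 100% = peptide-only wells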
p47phox inh – p47phox (human) inhibition; p47phox/p22phox peptide binding, fluorescence polarization, 2 h; P14598; inhibition, % at 24.7 µM; actives 0.53% (n = 220,000);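 active means inhibition above about 30%, limit read from the data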;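 further: 0% = p47phox with labelled peptide and 100% = labelled peptide alone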
Target sequence (P14598 whole entry, looked up): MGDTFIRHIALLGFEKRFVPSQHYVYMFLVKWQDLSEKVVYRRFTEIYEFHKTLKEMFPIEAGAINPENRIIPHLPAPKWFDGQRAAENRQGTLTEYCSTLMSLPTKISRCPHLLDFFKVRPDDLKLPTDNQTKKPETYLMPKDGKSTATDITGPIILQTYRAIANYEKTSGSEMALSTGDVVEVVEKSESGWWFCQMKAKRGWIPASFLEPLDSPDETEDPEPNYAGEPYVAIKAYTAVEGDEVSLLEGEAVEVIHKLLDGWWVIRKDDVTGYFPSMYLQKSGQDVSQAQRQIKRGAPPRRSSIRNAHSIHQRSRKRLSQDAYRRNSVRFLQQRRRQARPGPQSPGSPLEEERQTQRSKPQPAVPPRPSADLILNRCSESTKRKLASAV
Mcl1-Noxa inh – Mcl-1/Noxa interaction inhibition. TR-FRET Mcl-1/Noxa peptide binding, 2 h. Q07820. actives 1.5% (n = 220,000). inhibition, % at 21.7 µM;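 active means compounds that cut the protein-peptide binding signal by more than 50% relative to plate controls in a single-dose test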;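 further: His-tagged Mcl-1 with rhodamine Noxa BH3 peptide and terbium anti-His antibody; 0% = Mcl-1 plus Noxa peptide wells and 100% = peptide-only wells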
* hit, by the source's call; · = no result given.

SMILES	Bim-Mcl-1	14-3-3 Bad inh	Mcl1 Bid PPI	p47phox inh	Mcl1-Noxa inh
CC(NC(=O)c1ccc(OC2CCN(C(=O)c3cccnc3)CC2)cc1)C1CC1 (centres undefined)	2.0	3.0	3.0	-4.9	2.9
Fc1cccc(Nc2nc(-c3ccncc3)nc3ccccc23)c1	47.0*	18.8	29.7	-29.0	26.0
C/C=C\C(=O)Nc1cccc(C2=NOC3(C2)C[C@@H](C(N)=O)N(C(=O)c2ccc(Cl)cc2)C3)c1 (some centres undefined)	·	2.6	-42.2	-3.7	-15.8
CC(NC(=O)Nc1nnc(C(F)(F)F)s1)N1C(=O)C2C3C=CC(C3)C2C1=O (centres undefined)	-5.0	78.6*	-1.0	-8.4	-6.3
Cc1ccc(C(=O)OCC(=O)Nc2ccc(N(C)C)cc2)cc1NC(=O)c1ccco1	0.0	-9.0	-50.2	-4.7	79.2*
CC(=O)c1ccc(S(=O)(=O)Nc2ccc(-c3cn4c(n3)SCC4)cc2)cc1	2.0	-16.1	-29.9	-18.4	64.8*
CC(C)(C)NC(=O)CN(CCc1ccccc1)C(=O)c1csnn1	-5.0	-0.9	-13.4	-15.1	8.0
Cc1csc(SCC(=O)Nc2cccc3nsnc23)n1	-1.0	-1.9	-31.6	143.6*	-14.5
O=C(c1ccccc1)N1CCC(c2nc(-c3ccc(S(=O)(=O)N4CCOCC4)cc3)no2)CC1	-1.0	-3.0	-23.5	-13.5	28.5
CCN1/C(=C/C=C/c2oc3ccc(-c4ccccc4)cc3[n+]2CC)Oc2ccc(-c3ccccc3)cc21	·	-70.3	9.2	-235.8	-434.1
CCC(C)c1ccc(NC(=O)C/C(C)=N/NC(=O)c2cnccn2)cc1 (centres undefined)	0.0	-7.6	-8.7	-0.7	13.1
O=C(N=Nc1c(O)[nH]c2ccccc12)c1cc(-c2ccc(F)cc2)n[nH]1	-2.0	59.2	37.1	4.8	52.0*
C/C=C(/C)C(=O)Nc1cccc(C2=NOC3(C2)C[C@H](C(N)=O)N(C(=O)c2ccc(Cl)cc2)C3)c1 (some centres undefined)	·	-4.5	-23.9	42.3*	9.1
c1ccc2c(c1)nnn2-c1ncnc2sc3c(c12)CCCC3	1.0	2.3	79.9*	-14.0	13.2
Cc1ccc(SCC(=O)NC(=O)NCCC(C)C)c(C)c1	0.0	-11.5	-7.8	-17.7	5.7
O=C(Cn1nc(C(=O)O)c2ccccc2c1=O)Nc1ccc2c(c1)C(=O)c1ccccc1C2=O	·	80.3*	75.4*	-9.8	80.1*
Cc1cc(NC2C3CC4CC(C3)CC2C4)n2nnnc2n1 (centres undefined)	0.0	0.8	75.7*	-7.8	27.4
Cc1ccccc1NN=Nc1nc2c([nH]1)c(=O)n(C)c(=O)n2C	-1.0	-22.2	-32.1	0.9	23.0
O=c1c(=NNc2ccccc2Cl)c(=O)c2ccccc12	-3.0	9.1	56.8*	-3.2	33.2
CCN(C(=O)COC(=O)c1cccc(-n2cnnn2)c1)C1CCCCC1	-1.0	-8.5	-10.1	4.3	-1.4
CCNc1nc(SCC(=O)OC)nc(N(C)C)n1	-3.0	-3.4	-7.5	4.1	-4.5
NCCNC[C@@H]1COC2(CCCCCCCCCCC2)O1	·	13.5	58.9*	-12.7	24.2
COc1ccc(OC)c2c1C(=O)C(Cl)=C(Cl)C2=O	·	6.7	-77.8	90.3*	98.6*
CC(C)(C)c1ccc(C(=O)N2CCC(=O)N(C(CO)Cc3ccccc3)CC2)cc1 (centres undefined)	0.0	8.1	5.0	-1.0	-2.7
O=C(c1noc2c1CCCC2)N1CCC(CO)(Cc2ccccc2Cl)CC1	-1.0	-2.6	-26.3	1.0	24.4
SMILES	Bim-Mcl-1	14-3-3 Bad inh	Mcl1 Bid PPI	p47phox inh	Mcl1-Noxa inh
CC1(C)CC(=O)c2sc(NS(C)(=O)=O)nc2C1	-2.0	71.1*	16.1	-4.3	23.0
CCC(O)CNC(=O)CCc1nnc(C2(c3ccc(Cl)cc3)CCC2)o1 (centres undefined)	-4.0	-9.1	-30.8	-3.2	11.6
COc1ccc2c(c1)CC/C(=C/c1cc(OC)c(OC)c(OC)c1)C2=O	2.0	-19.4	-10.4	-14.1	4.4
O=C(CN1CCN(c2ccccc2O)CC1)Nc1cc([N+](=O)[O-])ccc1Cl	-2.0	-6.3	-24.9	-1.5	67.3*
Cc1cncn1CCc1nc2c3ccccc3nc(SCC(=O)Nc3cccc(Cl)c3)n2n1	-1.0	1.1	17.8	49.9*	-6.1
CCN(CC)C(=O)CSc1nc(N)c2c3c(sc2n1)CC(C)CC3 (centres undefined)	4.0	-1.9	-12.1	58.7*	-1.6
O=C(O)CCc1ccc(-c2ccc(Cl)cc2)n1NC(=O)c1ccc(O)cc1	-2.0	-12.7	-59.1	-11.7	9.3
CC1=NN(c2ccc(Cl)c(C(=O)O)c2)C(=O)/C1=C\c1ccc(-c2ccc(C(=O)O)cc2)o1	2.0	-24.9	-92.9	-16.3	38.7
CSc1nc(-c2ccc(C)cc2)[nH]c1S(=O)(=O)c1ccccc1	2.0	22.9	2.8	-15.6	25.9
FC(F)(F)c1ccncc1-c1nnnn1-c1ccc(Cl)cc1	·	-11.5	68.6*	-5.3	-9.2
